Our source for the residual activity values is ChEMBL document CHEMBL2218924, “A broad activity screen in support of a chemogenomic map for kinase signalling research and drug discovery” (Biochem J, 2013).

Molecules are shown by their SMILES.

For the first assay, the target named is T1, Ephrin type-B receptor 3 (Homo sapiens) (UniProt P54753).
T1 sequence (whole entry): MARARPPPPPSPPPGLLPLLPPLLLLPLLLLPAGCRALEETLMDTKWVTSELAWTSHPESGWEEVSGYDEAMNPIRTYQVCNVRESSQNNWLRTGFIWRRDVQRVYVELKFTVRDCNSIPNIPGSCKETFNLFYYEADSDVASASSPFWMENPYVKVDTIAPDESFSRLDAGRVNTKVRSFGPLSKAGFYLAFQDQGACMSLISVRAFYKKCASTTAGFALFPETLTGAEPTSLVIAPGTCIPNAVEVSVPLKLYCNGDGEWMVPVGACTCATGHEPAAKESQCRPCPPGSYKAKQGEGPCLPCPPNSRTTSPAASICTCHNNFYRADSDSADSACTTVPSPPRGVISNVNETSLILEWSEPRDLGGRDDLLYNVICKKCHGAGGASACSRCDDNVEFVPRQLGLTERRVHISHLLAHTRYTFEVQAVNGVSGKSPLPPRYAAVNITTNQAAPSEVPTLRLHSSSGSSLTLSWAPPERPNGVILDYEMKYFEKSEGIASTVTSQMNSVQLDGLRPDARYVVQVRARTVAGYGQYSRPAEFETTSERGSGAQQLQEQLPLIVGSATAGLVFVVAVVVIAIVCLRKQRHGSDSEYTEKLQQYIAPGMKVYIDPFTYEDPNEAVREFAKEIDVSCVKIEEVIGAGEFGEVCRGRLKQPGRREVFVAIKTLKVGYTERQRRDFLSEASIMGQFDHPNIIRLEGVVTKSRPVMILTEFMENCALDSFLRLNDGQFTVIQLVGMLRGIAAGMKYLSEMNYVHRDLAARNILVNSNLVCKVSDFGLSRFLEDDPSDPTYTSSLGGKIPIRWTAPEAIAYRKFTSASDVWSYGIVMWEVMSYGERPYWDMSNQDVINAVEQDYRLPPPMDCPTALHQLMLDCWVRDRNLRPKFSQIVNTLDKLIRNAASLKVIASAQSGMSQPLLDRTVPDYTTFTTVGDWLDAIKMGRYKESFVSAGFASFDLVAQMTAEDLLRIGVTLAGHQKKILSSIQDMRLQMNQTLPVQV
Conditions: at 10 µM.
Usually residual activity stands for the signal under treatment as a percentage of the control signal. With `COc1cc2ncnc(Nc3ccc(OCc4ccccc4)cc3)c2cc1OC`, the residual activity was 100%.

As to `O=c1[nH]c2ccccc2n1C1CCN(Cc2ccc(-c3nc4cc5[nH]cnc5cc4nc3-c3ccccc3)cc2)CC1`, the residual activity turned out to be 105%.

Turning to `O=C1Nc2ccc3ncsc3c2/C1=C/c1c[nH]cn1`, the residual activity was determined as 131%.

In the case of `CCc1nc(-c2ccc(OC)cc2)[nH]c1-c1ccncc1`, the residual activity is 111%.

As for `O=C1c2ccccc2-c2nc3nnnn3nc21`, the residual activity is 133%.

`c1cc(-c2cnn3cc(-c4ccc(OCCN5CCCCC5)cc4)cnc23)ccn1`: the residual activity is 117%.

In the case of `COc1ccc2c(c[n+](C)c3c4cc5c(cc4ccc23)OCO5)c1OC`, the residual activity was determined as 133%.

On to `CN[C@@H]1C[C@H]2O[C@@](C)([C@@H]1OC)n1c3ccccc3c3c4c(c5c6ccccc6n2c5c31)C(=O)NC4`, for which the residual activity was 131%.

Consider `CC(C)(C)c1cc(C=C(C#N)C#N)cc(Br)c1O`, for which the residual activity turned out to be 121%.

In the case of `COC(=O)[C@@]1(O)C[C@H]2O[C@]1(C)n1c3ccccc3c3c4c(c5c6ccccc6n2c5c31)C(=O)NC4`, the residual activity stood at 100%.

In the case of `O=[N+]([O-])/C=C/c1ccc2c(c1)OCO2`, the residual activity was found to be 111%.

As for `C[S+]([O-])c1ccc(-c2nc(-c3ccc(F)cc3)c(-c3ccncc3)[nH]2)cc1` (stereo not drawn), the residual activity amounted to 105%.

In the case of `COc1cc(OC)c(/C=C2\C(=O)Nc3ccccc32)c(OC)c1`, the residual activity is 107%.

The next assay deals with T2, Ephrin type-B receptor 4 (Homo sapiens) (UniProt P54760).
T2 sequence (whole entry): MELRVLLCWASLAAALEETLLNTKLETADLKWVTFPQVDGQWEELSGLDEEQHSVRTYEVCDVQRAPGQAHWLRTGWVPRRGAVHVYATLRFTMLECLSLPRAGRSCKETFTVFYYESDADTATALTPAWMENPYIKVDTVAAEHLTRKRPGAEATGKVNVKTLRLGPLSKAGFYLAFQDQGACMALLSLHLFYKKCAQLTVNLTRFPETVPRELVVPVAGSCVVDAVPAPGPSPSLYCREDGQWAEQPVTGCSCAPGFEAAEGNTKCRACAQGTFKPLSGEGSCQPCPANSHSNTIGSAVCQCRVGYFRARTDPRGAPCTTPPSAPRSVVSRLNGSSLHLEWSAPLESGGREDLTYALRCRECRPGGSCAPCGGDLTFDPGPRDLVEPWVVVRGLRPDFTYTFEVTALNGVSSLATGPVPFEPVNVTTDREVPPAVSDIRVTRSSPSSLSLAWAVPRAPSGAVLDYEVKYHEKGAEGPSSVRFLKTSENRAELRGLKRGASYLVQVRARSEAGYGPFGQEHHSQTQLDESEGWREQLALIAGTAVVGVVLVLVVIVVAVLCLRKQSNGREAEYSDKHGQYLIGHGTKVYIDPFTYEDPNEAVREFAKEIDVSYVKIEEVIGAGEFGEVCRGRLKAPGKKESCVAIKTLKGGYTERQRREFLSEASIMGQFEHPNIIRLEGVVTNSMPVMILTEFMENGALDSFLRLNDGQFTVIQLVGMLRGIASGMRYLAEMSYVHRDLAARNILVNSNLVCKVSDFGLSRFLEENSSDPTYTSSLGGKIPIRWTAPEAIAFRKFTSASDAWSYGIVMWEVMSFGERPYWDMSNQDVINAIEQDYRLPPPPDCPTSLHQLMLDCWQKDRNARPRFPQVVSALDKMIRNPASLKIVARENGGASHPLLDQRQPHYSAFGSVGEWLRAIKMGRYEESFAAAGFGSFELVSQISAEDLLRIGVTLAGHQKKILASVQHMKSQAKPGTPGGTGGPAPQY
Conditions: at 1 µM.
Take `CCn1cnc2c(Nc3cccc(Cl)c3)nc(N[C@@H]3CCCC[C@@H]3N)nc21`: the residual activity was 51%.

On to `CC(C)[C@H](CO)Nc1nc(Nc2cccc(Cl)c2)c2ncn(C(C)C)c2n1`, for which the residual activity is 37%.

For the compound `COc1cc2ncnc(Nc3ccc(OCc4ccccc4)cc3)c2cc1OC`, the residual activity was 117%.

For the compound `O=c1[nH]c2ccccc2n1C1CCN(Cc2ccc(-c3nc4cc5[nH]cnc5cc4nc3-c3ccccc3)cc2)CC1`, the residual activity was determined as 109%.

Regarding `O=C1Nc2ccc3ncsc3c2/C1=C/c1c[nH]cn1`, the residual activity came to 79%.

Consider `CCc1nc(-c2ccc(OC)cc2)[nH]c1-c1ccncc1`, for which the residual activity was 112%.

As to `O=C1c2ccccc2-c2nc3nnnn3nc21`, the residual activity was found to be 118%.

Turning to `c1cc(-c2cnn3cc(-c4ccc(OCCN5CCCCC5)cc4)cnc23)ccn1`, the residual activity was 20%.

For `COc1ccc2c(c[n+](C)c3c4cc5c(cc4ccc23)OCO5)c1OC`, the residual activity is 94%.

As to `COc1ccc2c(c1)/C(=C/c1cnc[nH]1)C(=O)N2`, the residual activity was found to be 98%.

Turning to `CN[C@@H]1C[C@H]2O[C@@](C)([C@@H]1OC)n1c3ccccc3c3c4c(c5c6ccccc6n2c5c31)C(=O)NC4`, the residual activity turned out to be 79%.

Turning to `CC(C)(C)c1cc(C=C(C#N)C#N)cc(Br)c1O`, the residual activity was 102%.

`COC(=O)[C@@]1(O)C[C@H]2O[C@]1(C)n1c3ccccc3c3c4c(c5c6ccccc6n2c5c31)C(=O)NC4`: the residual activity stood at 71%.

On to `N/C(=N\[N+](=O)[O-])N/N=C\c1ccc(-c2cccc([N+](=O)[O-])c2)o1`, for which the residual activity worked out at 90%.

Take `O=[N+]([O-])/C=C/c1ccc2c(c1)OCO2`: the residual activity is 114%.

On to `C[S+]([O-])c1ccc(-c2nc(-c3ccc(F)cc3)c(-c3ccncc3)[nH]2)cc1` (stereo not drawn), for which the residual activity turned out to be 107%.

For `COc1cc(OC)c(/C=C2\C(=O)Nc3ccccc32)c(OC)c1`, the residual activity stood at 86%.

Another assay has as its target T2, Ephrin type-B receptor 4 (Homo sapiens). The settings on record: at 10 µM.
With `CCn1cnc2c(Nc3cccc(Cl)c3)nc(N[C@@H]3CCCC[C@@H]3N)nc21`, the residual activity came to 9%.

For `CC(C)[C@H](CO)Nc1nc(Nc2cccc(Cl)c2)c2ncn(C(C)C)c2n1`, the residual activity amounted to 4%.

With `COc1cc2ncnc(Nc3ccc(OCc4ccccc4)cc3)c2cc1OC`, the residual activity worked out at 132%.

In the case of `O=c1[nH]c2ccccc2n1C1CCN(Cc2ccc(-c3nc4cc5[nH]cnc5cc4nc3-c3ccccc3)cc2)CC1`, the residual activity came to 117%.

As for `O=C1Nc2ccc3ncsc3c2/C1=C/c1c[nH]cn1`, the residual activity was 29%.

With `CCc1nc(-c2ccc(OC)cc2)[nH]c1-c1ccncc1`, the residual activity worked out at 101%.

For `O=C1c2ccccc2-c2nc3nnnn3nc21`, the residual activity turned out to be 115%.

Turning to `c1cc(-c2cnn3cc(-c4ccc(OCCN5CCCCC5)cc4)cnc23)ccn1`, the residual activity was -1%.

As for `COc1ccc2c(c[n+](C)c3c4cc5c(cc4ccc23)OCO5)c1OC`, the residual activity turned out to be 119%.

Take `COc1ccc2c(c1)/C(=C/c1cnc[nH]1)C(=O)N2`: the residual activity was 77%.

Consider `CC(C)(C)c1cc(C=C(C#N)C#N)cc(Br)c1O`, for which the residual activity came out at 110%.

In the case of `COC(=O)[C@@]1(O)C[C@H]2O[C@]1(C)n1c3ccccc3c3c4c(c5c6ccccc6n2c5c31)C(=O)NC4`, the residual activity turned out to be 22%.

For `N/C(=N\[N+](=O)[O-])N/N=C\c1ccc(-c2cccc([N+](=O)[O-])c2)o1`, the residual activity stood at 90%.

As for `O=[N+]([O-])/C=C/c1ccc2c(c1)OCO2`, the residual activity worked out at 127%.

Regarding `C[S+]([O-])c1ccc(-c2nc(-c3ccc(F)cc3)c(-c3ccncc3)[nH]2)cc1` (stereo not drawn), the residual activity came to 41%.

Turning to `COc1cc(OC)c(/C=C2\C(=O)Nc3ccccc32)c(OC)c1`, the residual activity worked out at 82%.

The target in the next assay is Receptor tyrosine-protein kinase erbB-4 (Homo sapiens) (UniProt Q15303). The settings on record: at 1 µM.
Chain of Receptor tyrosine-protein kinase erbB-4 (Homo sapiens) (Q15303 whole entry): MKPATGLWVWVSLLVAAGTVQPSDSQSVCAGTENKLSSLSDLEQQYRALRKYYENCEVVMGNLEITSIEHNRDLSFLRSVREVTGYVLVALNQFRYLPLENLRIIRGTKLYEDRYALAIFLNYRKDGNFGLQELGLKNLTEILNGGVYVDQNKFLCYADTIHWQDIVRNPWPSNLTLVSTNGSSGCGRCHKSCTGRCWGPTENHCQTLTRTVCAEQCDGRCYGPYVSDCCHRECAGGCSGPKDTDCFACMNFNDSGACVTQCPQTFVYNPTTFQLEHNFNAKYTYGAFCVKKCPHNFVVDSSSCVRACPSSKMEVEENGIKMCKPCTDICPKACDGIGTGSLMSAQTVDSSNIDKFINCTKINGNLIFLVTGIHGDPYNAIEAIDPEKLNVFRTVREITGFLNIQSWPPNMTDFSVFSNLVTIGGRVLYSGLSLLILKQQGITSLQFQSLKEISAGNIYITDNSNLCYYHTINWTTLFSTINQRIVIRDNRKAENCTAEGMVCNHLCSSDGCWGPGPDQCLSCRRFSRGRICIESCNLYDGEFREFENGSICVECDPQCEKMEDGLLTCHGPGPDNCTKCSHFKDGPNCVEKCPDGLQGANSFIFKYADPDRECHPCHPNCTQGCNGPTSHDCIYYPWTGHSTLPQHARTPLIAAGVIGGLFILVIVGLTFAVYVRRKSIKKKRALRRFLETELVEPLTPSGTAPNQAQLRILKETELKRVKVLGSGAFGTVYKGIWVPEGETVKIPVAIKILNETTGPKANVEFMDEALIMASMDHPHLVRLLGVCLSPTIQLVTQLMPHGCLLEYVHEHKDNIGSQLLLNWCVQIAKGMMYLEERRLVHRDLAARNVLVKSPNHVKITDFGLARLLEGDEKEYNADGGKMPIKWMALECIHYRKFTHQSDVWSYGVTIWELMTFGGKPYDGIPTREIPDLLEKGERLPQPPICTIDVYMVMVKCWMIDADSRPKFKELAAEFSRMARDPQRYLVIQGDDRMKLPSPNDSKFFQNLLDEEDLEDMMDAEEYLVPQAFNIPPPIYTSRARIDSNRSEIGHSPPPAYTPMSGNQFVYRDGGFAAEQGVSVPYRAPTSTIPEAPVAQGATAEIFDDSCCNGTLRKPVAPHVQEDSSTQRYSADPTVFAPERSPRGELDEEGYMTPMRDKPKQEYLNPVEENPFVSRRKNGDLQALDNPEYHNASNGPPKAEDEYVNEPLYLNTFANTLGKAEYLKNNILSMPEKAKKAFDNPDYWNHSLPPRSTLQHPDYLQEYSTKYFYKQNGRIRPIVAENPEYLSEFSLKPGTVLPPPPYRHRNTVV
On to `CCn1cnc2c(Nc3cccc(Cl)c3)nc(N[C@@H]3CCCC[C@@H]3N)nc21`, for which the residual activity is 83%.

In the case of `O=c1[nH]c2ccccc2n1C1CCN(Cc2ccc(-c3nc4cc5[nH]cnc5cc4nc3-c3ccccc3)cc2)CC1`, the residual activity worked out at 99%.

`O=C1Nc2ccc3ncsc3c2/C1=C/c1c[nH]cn1`: the residual activity is 88%.

For the compound `O=C1c2ccccc2-c2nc3nnnn3nc21`, the residual activity was found to be 106%.

Take `c1cc(-c2cnn3cc(-c4ccc(OCCN5CCCCC5)cc4)cnc23)ccn1`: the residual activity is 129%.

On to `COc1ccc2c(c[n+](C)c3c4cc5c(cc4ccc23)OCO5)c1OC`, for which the residual activity came out at 96%.

For the compound `COc1ccc2c(c1)/C(=C/c1cnc[nH]1)C(=O)N2`, the residual activity was determined as 127%.

For the compound `CC(C)(C)c1cc(C=C(C#N)C#N)cc(Br)c1O`, the residual activity came to 114%.

For `COC(=O)[C@@]1(O)C[C@H]2O[C@]1(C)n1c3ccccc3c3c4c(c5c6ccccc6n2c5c31)C(=O)NC4`, the residual activity was 64%.

For `N/C(=N\[N+](=O)[O-])N/N=C\c1ccc(-c2cccc([N+](=O)[O-])c2)o1`, the residual activity was found to be 100%.

As to `O=[N+]([O-])/C=C/c1ccc2c(c1)OCO2`, the residual activity is 86%.

For the compound `C[S+]([O-])c1ccc(-c2nc(-c3ccc(F)cc3)c(-c3ccncc3)[nH]2)cc1` (stereo not drawn), the residual activity was 115%.
